HCV inh – inhibitors of hepatitis C virus infection; Huh7.5.1 HCVcc-Cre infection, luciferase reporter, 44 h; 340,000 tested, 3.4% active; Potency, µM (highest dose often 41.8 µM), hits mostly inhibitors; AID 651820
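Reporter virus HCVcc-Cre (~0.5 moi) infects cells exposed to compound; seeding density 1,000 cells/well with 4 h settling beforehand. Luminescence, 15 sec read, taken 44 h post-infection following a 15 min RT substrate incubation.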
Pf growth 96h – inhibits malaria parasite growth, 96 h; P. falciparum luciferase reporter growth, 96 h; Potency, µM (series often up to 28.7 µM), most hits filed as inhibitors; 320,000 tested, 6.9% active; AID 504834
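Delayed-death screen, second-generation endpoint: infected erythrocytes, 2% hematocrit, 0.05% parasitemia final; 96 hours at 37 C, 5% CO2; luciferase detection reagent; luminescence decrease equals reduced growth.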
HCMV inh – blocks human cytomegalovirus replication. HFF cells, HCMV-luciferase reporter, 72 h; active compounds read low. activity change, negative = inhibition, % at 57.5 µM. 410,000 tested, 4.5% active. AID 1259415; in the data active = activity change below about -60%; inconclusive = no clear call, values can overlap the other calls; inactive = above about -39%
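Luciferase read-out from HCMV-luciferase-infected HFFs (MOI 1 PFU/cell) 72 h post infection at 37C; compounds added after 16 h cell attachment; activity normalized between buffer-only basal and Salinomycin (10uM) inhibitor controls.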
Pf growth 48h – inhibits P. falciparum growth in the first generation, 48 h; 310,000 tested, 5.9% active; P. falciparum luciferase growth in erythrocytes, 48 h; Potency, µM (top dose mostly 28.7 µM), usual class: inhibitors
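Read-out is firefly luciferase luminescence from an integrated reporter in P. falciparum, so falling signal marks reduced parasite growth. Infected erythrocytes were at 2% hematocrit and 0.1% parasitemia (final) in Albumax-supplemented RPMI 1640.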
Numbers stand for hits; - = inactive; ? = inconclusive; . = no result given; [ ] = dose if it differs, or a comment. An excerpt weighted towards active compounds, which were near 13% of everything screened. Unless noted, calls come from the whole dose curve; as a rule, active = well fitted inhibition curve with a large enough effect; inconclusive = small, poorly fitted or top-dose-only effect, or another doubt; inactive = no such curve, though single readings can be large or run the other way.

SMILES	HCV inh	Pf growth 96h	HCMV inh	Pf growth 48h
CC(NC(=O)/C=C/c1ccco1)c1nc2ccccc2n1Cc1c(Cl)cccc1Cl (centres undefined)	-	?	-	?
CC(C)Cn1c(=O)c2c(nc3n2CCCN3Cc2ccccc2)n(C)c1=O	?	12µM	.	10µM
Cc1c(N(C(=O)CNC(=O)c2ccccc2)C2(C(=O)NC3CCCCC3)CCCCC2)c(=O)n(-c2ccccc2)n1C	-	?	?	5.9µM
CC(C)CN(CCCNC(=O)Cn1ncc2c3ccccc3n(C)c2c1=O)CC(C)C	.	.	-	.
COc1ccc(-c2nn(-c3ccccc3)cc2C(=O)N2CCN(S(=O)(=O)c3cccc(F)c3)CC2)cc1	?	?	-	10µM
COc1ccccc1-n1c(C)c2c(OC)cccc(=O)c2c1C	-	-	-	4.15µM
COCCn1ccc2c(OCC(=O)Nc3cccc(C(F)(F)F)c3)cccc2c1=O	.	.	-	.
Cc1ccc(C(=O)COc2ccccc2C(=O)Nc2ccccc2)cc1	16µM	-	-	-
CCN(CC)CCN1C(=O)c2ccccc2NC1c1ccc(N(C)C)cc1 (centres undefined)	-	.	-	0.41µM
COc1ccccc1NC(=O)CC(NCc1ccccc1)C(=O)O (centres undefined)	-	2.62µM	-	-
O=[N+]([O-])c1c(NCCCO)cc(Sc2ccc(Cl)cc2)c2nonc12	?	-	-	?
COc1ccc(Br)cc1S(=O)(=O)NNC(=O)c1c(C)nc2ccccn12	-	-	-	-
Cc1occc1-c1nnc(SCC(=O)Nc2nc(C(C)(C)C)cs2)o1	?	.	-69	-
CCc1cccc(NC(=O)C(CC(C)C)NS(=O)(=O)c2ccc3c(c2)oc(=O)n3C)c1 (centres undefined)	.	.	-	.
Cc1nc(SCC(=O)c2ccc(F)cc2)c([N+](=O)[O-])[nH]1	-	1.9µM	-	-
COc1ccccc1CN1CC(C(=O)N2CCC(OC)CC2)CCC1=O (centres undefined)	-	?	-63.7	-
Cc1cc(N2CCN(C)CC2)nc2ccc(NC(=S)NCCCN3CCc4ccccc4C3)cc12	11µM	-	-	?
CN(Cc1ccccc1)CC(O)COc1ccc(CNCc2ccc(Cl)s2)cc1 (centres undefined)	?	?	?	5.9µM
COc1ccc(C(=O)/C=C/NCc2ccc(C)cc2)cc1	-	.	-61	.
CCN(C(=O)Cn1c(C(=O)OC)cc2oc3ccccc3c21)c1cccc(C)c1	.	.	-	.
Cc1cccc(NC(=O)Nc2cccs2)c1C	.	.	-	.
COc1cc(O)c(C(CCN2CCCC(C)C2)c2ccc(N(C)C)cc2)c(OC)c1 (centres undefined)	?	0.47µM	-	0.74µM
Cc1ccc(-c2nc3scc(CCNC(=O)Cc4ccc(Cl)cc4)n3n2)cc1	.	.	-	.
CCN(CC)S(=O)(=O)c1ccc2c(c1)c(=O)c(C(=O)N1CCN(c3cc(C)ccc3C)CC1)cn2C	.	.	-	.
Cc1ccc(Nc2nc3nonc3nc2Nc2cccc(C(F)(F)F)c2)cc1Cl	.	.	-100	.
SMILES	HCV inh	Pf growth 96h	HCMV inh	Pf growth 48h
COc1cccc(OC)c1C(=O)O/N=C(\N)c1ccncc1	-	12µM	-	?
COCCNc1cc(C)c(C#N)c2nc3ccccc3n12	?	.	-	?
Cc1ccccc1OCC(=O)NNC(=O)C1CCN(c2ncnc3sc(C)c(C)c23)CC1	?	?	-	?
Cc1cn2c(=O)c(S(=O)(=O)Nc3ccc(N4CCOCC4)cc3)c(C)nc2s1	.	.	-	.
COc1ccc(C)cc1NC1(c2ccccc2)C(=O)c2ccccc2C1=O	.	.	-	.
O=c1oc2ccccc2c(N2CCN(c3ccccc3F)CC2)c1CN1CCCC1	.	.	-	.
COc1ccc2nc(-c3nc4ccccc4[nH]3)c(C)nc2c1	.	.	-	.
CN(Cc1ccc2nonc2c1)Cc1nc(Cc2cccc(F)c2)no1	-	13.1µM	-	?
CCN(C(=O)c1nn(C)c2c1CSc1ccccc1-2)c1cccc(C)c1	.	.	-	.
CC1CCC(C(C)C)C(OC(=O)C[n+]2cc(-c3ccc(Cl)cc3)n3c2CCCCC3)C1 (centres undefined)	-	2.9µM	-97	2.9µM
COc1ccc(C(OCC(O)CNC(C)c2ccccc2)c2ccc(OC)cc2)cc1 (centres undefined)	-	?	-	10µM
CC(=O)c1sc(N)c(C(=O)OC(C)C)c1C	14µM	-	-	-
CC1CCN(S(=O)(=O)c2cccc(C(=O)N(Cc3ccccc3)c3ccccn3)c2)CC1	-	-	-66	-
COc1ccc(CN(CCN(C)C)c2ncccn2)cc1	.	?	.	-
Cc1ccccc1OCCNCC(C)O (centres undefined)	-	13µM	-	-
CCOc1ccc(N2CC(C(=O)Nc3ccc4c(c3)OCO4)CC2=O)cc1 (centres undefined)	-	-	-64.0	-
Cc1nn(C)c(C)c1S(=O)(=O)N(CC(=O)NCCc1ccccc1)c1ccc(C(C)C)cc1	.	.	-	.
CC(C)Oc1ccc(CNC(=O)c2ccc(CN3CC(=O)N4CCCCC4C3=O)cc2)cc1 (centres undefined)	.	.	-	.
CC(C)c1ccccc1NC(=O)CN1C(=O)c2cccc3cccc1c23	.	.	-	.
CCOC(=O)c1[nH]c(C)c(C)c1C	-	12µM	-	-
Cc1ccc(-c2c[n+](CC(=O)Nc3cc(=O)n(C)c(=O)n3C)c3n2CCC3)cc1	-	1.17µM	-68.2	4.15µM
Cc1nc2ccc(C(=O)OCc3nnc(-c4ccccc4)o3)cc2nc1C	-	13µM	-	-
CC(C)C[C@H]1COc2cc(NCCCN3CCOCC3)ccc2S(=O)(=O)N1	.	.	-	.
CC(C)c1ccc(OCc2ccc(C(=O)N3CCN(c4ccccn4)CC3)cc2)cc1	5.01µM	-	-	?
CC(O)CNc1nc2sc3c(c2c(=O)n1Cc1ccco1)CCCCC3 (centres undefined)	-	-	-	?
SMILES	HCV inh	Pf growth 96h	HCMV inh	Pf growth 48h
N#CC1(NC(=O)COC(=O)c2ccccc2[N+](=O)[O-])CCCCC1	-	-	-	-
CC(=O)c1ccc(N2CCN(C(=O)c3ccc(C(=O)c4ccccc4)cc3)CC2)cc1	?	5.22µM	-	-
COc1cccc(/C=C/c2ccc3cccc(O)c3n2)c1	?	-	-94.5	-
O=C(NC1=NCCS1)c1cc(-c2cccc(Br)c2)nc2ccccc12	-	-	-	?
COC(=O)CN1C(c2ccc(OC)cc2)=Nc2ccc(Cl)cc2C1c1ccccc1 (centres undefined)	-	10µM	-	15µM
Cc1ccc(-c2nc(-c3ccccc3)no2)c(Cl)c1	-	-	-79.4	.
CCc1cccc(NC(=O)CCS(=O)(=O)c2ccc(C)cc2)c1	.	.	-	.
CC(=O)NC(C)c1nc2ccccc2n1Cc1ccccc1Cl (centres undefined)	.	.	-	.

Compound activity (PubChem)
